For 1 compound, inhibition results are on record in ChEMBL document CHEMBL1961873, “Compounds: GSK PKIS; Assays: Nanosyn kinase panel” (2012).

Assay [1] concerns the target Sphingosine kinase 1 (Homo sapiens) (UniProt Q9NYA1). To be noted: at 1 µM.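 Note: mean SPHK1 inhibition value reported from the GSK PKIS kinase panel screen.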
In assay [2] the target is T1, Sphingosine kinase 2 (Homo sapiens) (UniProt Q9NRA0).
T1 sequence (whole entry): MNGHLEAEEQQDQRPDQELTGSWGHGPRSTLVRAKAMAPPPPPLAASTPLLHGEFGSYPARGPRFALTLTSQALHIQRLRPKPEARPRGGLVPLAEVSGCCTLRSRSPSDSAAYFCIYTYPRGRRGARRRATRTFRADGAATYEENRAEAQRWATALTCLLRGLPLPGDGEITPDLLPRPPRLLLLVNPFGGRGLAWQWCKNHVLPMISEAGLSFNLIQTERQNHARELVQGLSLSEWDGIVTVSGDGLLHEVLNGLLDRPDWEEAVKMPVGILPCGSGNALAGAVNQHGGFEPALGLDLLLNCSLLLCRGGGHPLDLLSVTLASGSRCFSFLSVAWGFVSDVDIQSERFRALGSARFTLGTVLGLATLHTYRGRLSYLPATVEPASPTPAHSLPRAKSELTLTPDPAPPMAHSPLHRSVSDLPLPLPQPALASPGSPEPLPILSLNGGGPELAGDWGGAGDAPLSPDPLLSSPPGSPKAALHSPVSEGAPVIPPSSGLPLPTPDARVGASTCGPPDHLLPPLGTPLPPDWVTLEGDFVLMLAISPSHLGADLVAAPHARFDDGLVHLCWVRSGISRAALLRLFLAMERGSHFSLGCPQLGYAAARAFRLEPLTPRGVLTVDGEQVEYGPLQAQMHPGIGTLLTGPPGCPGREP
To be noted: at 0.1 µM.

Assay [3] has as its target T1, Sphingosine kinase 2 (Homo sapiens). Conditions: at 1 µM.
Assay [4] addresses Casein kinase II subunit alpha (Homo sapiens) (UniProt P68400). Conditions: at 0.1 µM.
For assay [5] the target is unchanged. To be noted: at 1 µM.
The target of assay [6] is T2, Inhibitor of nuclear factor kappa-B kinase subunit alpha (Homo sapiens) (UniProt O15111).
T2 sequence (whole entry): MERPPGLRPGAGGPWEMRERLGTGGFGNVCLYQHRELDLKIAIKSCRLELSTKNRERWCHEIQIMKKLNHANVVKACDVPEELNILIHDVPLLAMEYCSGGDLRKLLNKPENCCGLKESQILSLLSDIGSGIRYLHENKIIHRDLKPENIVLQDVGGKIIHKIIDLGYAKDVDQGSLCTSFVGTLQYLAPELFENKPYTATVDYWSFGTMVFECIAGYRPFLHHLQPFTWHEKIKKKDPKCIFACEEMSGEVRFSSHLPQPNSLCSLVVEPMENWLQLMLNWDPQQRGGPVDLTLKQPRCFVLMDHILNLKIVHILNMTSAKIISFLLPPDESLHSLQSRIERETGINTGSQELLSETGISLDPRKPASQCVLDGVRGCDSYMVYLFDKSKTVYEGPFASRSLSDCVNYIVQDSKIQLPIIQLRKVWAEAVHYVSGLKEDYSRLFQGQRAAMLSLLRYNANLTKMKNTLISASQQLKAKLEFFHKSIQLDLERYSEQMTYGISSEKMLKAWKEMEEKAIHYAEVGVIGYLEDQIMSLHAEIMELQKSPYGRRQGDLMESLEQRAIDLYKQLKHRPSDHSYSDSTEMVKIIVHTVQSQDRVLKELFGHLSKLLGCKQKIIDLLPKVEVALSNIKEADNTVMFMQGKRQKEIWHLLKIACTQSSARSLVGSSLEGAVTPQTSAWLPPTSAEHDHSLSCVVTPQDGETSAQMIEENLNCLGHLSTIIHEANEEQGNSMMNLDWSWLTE
Conditions: at 0.1 µM.

Assay [7] addresses T2, Inhibitor of nuclear factor kappa-B kinase subunit alpha (Homo sapiens). Conditions: at 1 µM.
The target of assay [8] is T3, Inhibitor of nuclear factor kappa-B kinase subunit beta (Homo sapiens) (UniProt O14920).
T3 sequence (whole entry): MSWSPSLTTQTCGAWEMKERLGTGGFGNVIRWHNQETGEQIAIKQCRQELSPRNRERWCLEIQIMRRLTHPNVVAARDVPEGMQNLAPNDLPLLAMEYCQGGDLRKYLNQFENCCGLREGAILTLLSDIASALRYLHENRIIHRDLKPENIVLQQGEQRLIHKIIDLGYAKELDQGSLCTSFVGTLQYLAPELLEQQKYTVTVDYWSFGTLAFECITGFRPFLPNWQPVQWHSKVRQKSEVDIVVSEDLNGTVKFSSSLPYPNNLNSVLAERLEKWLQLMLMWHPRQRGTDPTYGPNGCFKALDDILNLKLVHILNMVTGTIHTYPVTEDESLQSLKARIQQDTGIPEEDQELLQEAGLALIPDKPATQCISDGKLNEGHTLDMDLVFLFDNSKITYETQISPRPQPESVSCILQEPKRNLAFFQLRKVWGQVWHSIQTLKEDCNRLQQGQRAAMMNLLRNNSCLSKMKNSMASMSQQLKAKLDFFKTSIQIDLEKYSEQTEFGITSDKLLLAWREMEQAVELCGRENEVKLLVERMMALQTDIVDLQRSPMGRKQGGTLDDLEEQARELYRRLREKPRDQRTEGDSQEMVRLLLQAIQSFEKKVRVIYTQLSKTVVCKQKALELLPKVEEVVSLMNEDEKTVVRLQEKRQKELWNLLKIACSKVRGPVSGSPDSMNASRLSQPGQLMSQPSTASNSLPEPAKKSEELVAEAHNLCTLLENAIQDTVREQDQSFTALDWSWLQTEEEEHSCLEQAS
Conditions: at 0.1 µM.

Assay [9] has as its target T3, Inhibitor of nuclear factor kappa-B kinase subunit beta (Homo sapiens). To be noted: at 1 µM.
Assay [10] concerns the target T4, Inhibitor of nuclear factor kappa-B kinase subunit epsilon (Homo sapiens) (UniProt Q14164).
T4 sequence (whole entry): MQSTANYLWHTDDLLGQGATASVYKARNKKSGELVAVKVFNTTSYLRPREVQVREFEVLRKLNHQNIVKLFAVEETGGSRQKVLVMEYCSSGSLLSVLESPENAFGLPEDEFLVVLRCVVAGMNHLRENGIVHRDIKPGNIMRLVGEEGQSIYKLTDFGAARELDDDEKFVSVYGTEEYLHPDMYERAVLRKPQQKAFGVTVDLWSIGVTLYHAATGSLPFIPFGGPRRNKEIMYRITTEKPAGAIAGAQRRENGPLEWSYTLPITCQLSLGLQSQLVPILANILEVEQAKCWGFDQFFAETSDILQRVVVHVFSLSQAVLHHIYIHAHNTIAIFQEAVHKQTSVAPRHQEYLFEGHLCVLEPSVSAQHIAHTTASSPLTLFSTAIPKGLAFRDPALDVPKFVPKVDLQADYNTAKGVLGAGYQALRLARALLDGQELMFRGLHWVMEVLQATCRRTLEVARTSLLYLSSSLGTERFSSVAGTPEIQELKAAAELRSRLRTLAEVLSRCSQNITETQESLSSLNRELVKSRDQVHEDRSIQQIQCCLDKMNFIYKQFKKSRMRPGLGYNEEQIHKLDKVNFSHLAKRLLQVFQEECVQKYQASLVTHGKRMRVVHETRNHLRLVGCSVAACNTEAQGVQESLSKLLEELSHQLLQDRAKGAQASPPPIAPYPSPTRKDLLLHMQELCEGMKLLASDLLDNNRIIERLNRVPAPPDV
Conditions: at 0.1 µM.

In assay [11] the target is T4, Inhibitor of nuclear factor kappa-B kinase subunit epsilon (Homo sapiens). To be noted: at 1 µM.
The target of assay [12] is T5, Serine/threonine-protein kinase Nek1 (Homo sapiens) (UniProt Q96PY6).
T5 sequence (whole entry): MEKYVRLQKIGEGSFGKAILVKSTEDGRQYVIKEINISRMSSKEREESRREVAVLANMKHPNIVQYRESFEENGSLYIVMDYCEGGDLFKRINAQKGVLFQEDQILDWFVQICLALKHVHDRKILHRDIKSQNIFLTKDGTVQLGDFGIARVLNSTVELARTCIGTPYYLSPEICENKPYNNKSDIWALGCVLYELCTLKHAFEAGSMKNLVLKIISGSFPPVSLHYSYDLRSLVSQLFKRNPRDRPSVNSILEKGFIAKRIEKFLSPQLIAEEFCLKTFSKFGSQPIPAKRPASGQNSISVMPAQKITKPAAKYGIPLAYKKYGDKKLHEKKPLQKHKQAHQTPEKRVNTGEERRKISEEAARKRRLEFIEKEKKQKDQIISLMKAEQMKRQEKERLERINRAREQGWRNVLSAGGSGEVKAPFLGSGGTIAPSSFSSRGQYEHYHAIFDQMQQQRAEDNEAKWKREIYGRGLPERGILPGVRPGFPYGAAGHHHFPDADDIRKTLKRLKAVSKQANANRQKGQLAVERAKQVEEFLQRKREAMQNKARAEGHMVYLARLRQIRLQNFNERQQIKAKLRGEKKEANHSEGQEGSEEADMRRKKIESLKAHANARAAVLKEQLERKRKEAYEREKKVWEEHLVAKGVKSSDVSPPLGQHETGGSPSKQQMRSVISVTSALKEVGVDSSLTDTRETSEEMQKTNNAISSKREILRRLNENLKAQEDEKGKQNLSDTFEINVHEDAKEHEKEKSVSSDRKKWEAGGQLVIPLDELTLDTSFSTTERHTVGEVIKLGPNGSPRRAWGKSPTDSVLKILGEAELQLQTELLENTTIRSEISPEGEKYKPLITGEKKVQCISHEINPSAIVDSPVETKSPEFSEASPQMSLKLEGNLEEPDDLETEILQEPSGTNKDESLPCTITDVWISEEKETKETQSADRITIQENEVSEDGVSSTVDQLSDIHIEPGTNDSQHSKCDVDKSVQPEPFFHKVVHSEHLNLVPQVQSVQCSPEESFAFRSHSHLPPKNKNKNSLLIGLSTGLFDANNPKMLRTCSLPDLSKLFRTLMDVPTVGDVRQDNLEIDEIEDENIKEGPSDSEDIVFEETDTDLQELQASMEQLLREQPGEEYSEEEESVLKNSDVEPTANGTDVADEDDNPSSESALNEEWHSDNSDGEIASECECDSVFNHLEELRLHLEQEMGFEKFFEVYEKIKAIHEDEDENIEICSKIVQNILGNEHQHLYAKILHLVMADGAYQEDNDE
Conditions: at 0.1 µM.

The target of assay [13] is T5, Serine/threonine-protein kinase Nek1 (Homo sapiens). Conditions: at 1 µM.
Assay [14] has as its target T6, Serine/threonine-protein kinase Nek2 (Homo sapiens) (UniProt P51955).
T6 sequence (whole entry): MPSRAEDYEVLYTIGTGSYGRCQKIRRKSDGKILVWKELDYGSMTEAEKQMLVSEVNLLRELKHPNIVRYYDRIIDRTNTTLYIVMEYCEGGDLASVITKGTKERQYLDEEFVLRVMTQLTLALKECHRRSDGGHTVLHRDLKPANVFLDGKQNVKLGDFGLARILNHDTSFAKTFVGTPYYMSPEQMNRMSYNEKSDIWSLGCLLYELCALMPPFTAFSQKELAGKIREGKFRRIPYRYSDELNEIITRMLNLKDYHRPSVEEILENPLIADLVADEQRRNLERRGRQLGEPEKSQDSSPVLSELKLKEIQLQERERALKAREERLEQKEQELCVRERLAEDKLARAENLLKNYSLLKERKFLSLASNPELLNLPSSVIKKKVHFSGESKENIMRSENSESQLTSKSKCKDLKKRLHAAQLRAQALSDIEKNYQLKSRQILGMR
Conditions: at 0.1 µM.

Assay [15] concerns the target T6, Serine/threonine-protein kinase Nek2 (Homo sapiens). Conditions: at 1 µM.
For assay [16], the target named is Serine/threonine-protein kinase Nek6 (Homo sapiens) (UniProt Q9HC98). To be noted: at 0.1 µM.
Chain of Serine/threonine-protein kinase Nek6 (Homo sapiens) (Q9HC98 whole entry): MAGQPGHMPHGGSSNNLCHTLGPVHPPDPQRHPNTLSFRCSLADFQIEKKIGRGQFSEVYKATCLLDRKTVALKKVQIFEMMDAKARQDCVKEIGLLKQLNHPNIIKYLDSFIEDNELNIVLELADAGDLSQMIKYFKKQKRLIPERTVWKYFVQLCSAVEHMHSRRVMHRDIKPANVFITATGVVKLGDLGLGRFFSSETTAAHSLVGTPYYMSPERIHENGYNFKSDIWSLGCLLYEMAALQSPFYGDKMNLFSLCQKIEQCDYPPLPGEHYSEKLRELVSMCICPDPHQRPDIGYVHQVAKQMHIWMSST
The target is the same in assay [17]. Conditions: at 1 µM.
The target in assay [18] is Serine/threonine-protein kinase Nek7 (Homo sapiens) (UniProt Q8TDX7). Conditions: at 0.1 µM.
Chain of Serine/threonine-protein kinase Nek7 (Homo sapiens) (Q8TDX7 whole entry, looked up): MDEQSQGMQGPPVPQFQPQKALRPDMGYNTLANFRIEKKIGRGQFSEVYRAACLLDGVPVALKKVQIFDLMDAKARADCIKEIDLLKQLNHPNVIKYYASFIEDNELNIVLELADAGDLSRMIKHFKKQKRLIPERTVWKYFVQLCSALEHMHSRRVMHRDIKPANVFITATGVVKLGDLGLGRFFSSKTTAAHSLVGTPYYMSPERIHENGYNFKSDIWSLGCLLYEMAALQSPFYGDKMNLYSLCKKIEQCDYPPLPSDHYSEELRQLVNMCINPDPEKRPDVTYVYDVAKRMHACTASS
Assay [19] has the same target. Conditions: at 1 µM.
For assay [20], the target named is T7, Serine/threonine-protein kinase Nek9 (Homo sapiens) (UniProt Q8TD19).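 Note: reported value is the mean percent inhibition of NEK9.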
T7 sequence (whole entry): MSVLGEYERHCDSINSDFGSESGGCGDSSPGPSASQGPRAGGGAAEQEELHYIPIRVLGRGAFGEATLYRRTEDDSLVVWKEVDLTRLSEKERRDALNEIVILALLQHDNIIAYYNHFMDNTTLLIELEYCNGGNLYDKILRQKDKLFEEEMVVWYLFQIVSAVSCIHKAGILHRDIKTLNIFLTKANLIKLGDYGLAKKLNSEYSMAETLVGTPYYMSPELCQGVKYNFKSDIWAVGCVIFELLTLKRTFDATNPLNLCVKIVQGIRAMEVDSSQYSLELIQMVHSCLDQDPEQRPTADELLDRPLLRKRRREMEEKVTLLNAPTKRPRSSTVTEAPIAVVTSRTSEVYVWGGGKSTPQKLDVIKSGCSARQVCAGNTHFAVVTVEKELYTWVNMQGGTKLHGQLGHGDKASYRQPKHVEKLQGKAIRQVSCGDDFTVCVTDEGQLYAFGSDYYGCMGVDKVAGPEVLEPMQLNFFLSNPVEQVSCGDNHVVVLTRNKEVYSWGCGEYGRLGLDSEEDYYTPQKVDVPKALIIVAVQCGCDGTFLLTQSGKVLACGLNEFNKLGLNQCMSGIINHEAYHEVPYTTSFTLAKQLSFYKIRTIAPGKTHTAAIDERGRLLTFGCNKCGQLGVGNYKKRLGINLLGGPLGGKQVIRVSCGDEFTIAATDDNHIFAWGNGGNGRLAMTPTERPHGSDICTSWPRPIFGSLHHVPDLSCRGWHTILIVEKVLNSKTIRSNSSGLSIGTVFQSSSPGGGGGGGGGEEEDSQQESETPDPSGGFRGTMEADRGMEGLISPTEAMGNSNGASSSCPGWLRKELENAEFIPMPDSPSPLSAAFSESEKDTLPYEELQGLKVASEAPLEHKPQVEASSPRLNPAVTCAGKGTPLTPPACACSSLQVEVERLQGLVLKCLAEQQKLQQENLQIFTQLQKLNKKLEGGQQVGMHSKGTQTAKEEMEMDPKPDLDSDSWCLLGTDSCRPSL
To be noted: at 0.1 µM.

Chain of Casein kinase II subunit alpha (Homo sapiens) (P68400 whole entry, looked up): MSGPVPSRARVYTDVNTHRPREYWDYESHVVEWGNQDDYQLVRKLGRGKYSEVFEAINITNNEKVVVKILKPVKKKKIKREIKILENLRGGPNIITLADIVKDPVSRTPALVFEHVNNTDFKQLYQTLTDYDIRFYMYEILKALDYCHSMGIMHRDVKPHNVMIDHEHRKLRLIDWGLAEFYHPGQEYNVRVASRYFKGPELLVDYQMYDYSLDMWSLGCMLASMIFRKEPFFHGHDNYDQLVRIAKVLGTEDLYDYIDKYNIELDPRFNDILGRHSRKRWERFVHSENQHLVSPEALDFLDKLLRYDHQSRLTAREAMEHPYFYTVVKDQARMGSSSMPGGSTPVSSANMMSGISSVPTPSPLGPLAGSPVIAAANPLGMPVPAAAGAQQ
Chain of Sphingosine kinase 1 (Homo sapiens) (Q9NYA1 whole entry): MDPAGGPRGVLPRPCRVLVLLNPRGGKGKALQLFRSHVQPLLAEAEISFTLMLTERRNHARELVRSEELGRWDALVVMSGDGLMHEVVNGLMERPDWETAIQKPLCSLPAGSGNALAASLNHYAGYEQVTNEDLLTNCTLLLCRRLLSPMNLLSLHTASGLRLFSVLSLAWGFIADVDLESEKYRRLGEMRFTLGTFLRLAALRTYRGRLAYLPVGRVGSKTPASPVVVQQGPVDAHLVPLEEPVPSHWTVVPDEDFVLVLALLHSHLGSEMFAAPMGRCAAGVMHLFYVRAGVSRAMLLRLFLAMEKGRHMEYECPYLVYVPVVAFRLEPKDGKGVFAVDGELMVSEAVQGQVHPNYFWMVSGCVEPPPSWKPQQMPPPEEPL

On to `CS(=O)(=O)Nc1ccc(-c2cc(-c3ccccc3)cc(C(N)=O)c2N)cc1`, for which the inhibition (in general, the change of the read-out against control, counted positive when it falls) was 2.51% in assay [1]; -0.04% in assay [2]; -0.67% in assay [3]; 0.89% in assay [4]; 2.26% in assay [5]; 1.46% in [6]. Besides, the inhibition amounted to 4.19% in assay [7]; 6.82% in assay [8]; 27.4% in [9]; 0.29% in assay [10]; 1.3% in assay [11]; 1.84% in assay [12]. Besides, the inhibition was 1.25% in assay [13]; 4.07% in [14]; 2.73% in [15]; 1.42% in assay [16]; -0.5% in assay [17]; 1.35% in assay [18]. The inhibition in [19] was 6.39%; in assay [20], 2.67%.
